This is part of a sample that, as a whole, favours compounds with a hit. Of some 83,000 tested, about 20% had one in any assay.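 Percent growth is the endpoint: 0 to 100 indicates growth inhibition (40 means 60% inhibition), 0 means no net growth, and negative values indicate cell death.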 Activity calls are given as the source filed them. How the source made its calls: active means growth percent below 10; inactive means the rest.
tested on: NCI-H522 lung; experiment: NCI-60 one-dose screen, 48 h (100 = growth as untreated, 0 = no growth, -100 = all killed); conditions: 10 µM

SMILES | growth
O=c1ncc(-c2ccc(C(F)(F)F)cc2)c(NC2CCCCCC2)[nH]1 | 29% (inactive)
O=C(N/N=C/c1cccc(O)c1)c1ccc(C(F)(F)F)nc1Nc1cccc(C(F)(F)F)c1 | -7.57% (active)
O=C(NC1CCS(=O)(=O)C1)c1ccc(C(=O)c2ccccc2)cc1 (centres undefined) | 90.9% (inactive)
Cc1ccc(S(=O)(=O)N2CCN(C(=O)CSc3nc4ccc(C)cc4[nH]3)CC2)cc1 | 97.2% (inactive)

tested on: A549/ATCC NSCLC; experiment: as above; conditions: 10 µM unless noted

SMILES | growth
CCNCCCn1c2c(c3ccc(F)cc3c1=O)C(=O)c1cc(OC)cnc1-2 | -62.6% (active)
CN(C)CCCN=c1cc2c(=O)n(CCCN(C)C)c(=O)c3c(NCCCN(C)C)cc4c(O)n(CCCN(C)C)c(=O)c1c4c3-2 | -30.8% (active)
O=C(NN1C(=O)c2cc(C(=O)O)c(C(=O)O)cc2C1=O)c1ccncc1 | 119% (inactive)
COc1ccc2c(c1)sc1nc(-c3ccc(Br)cc3)cn12 | 95% (inactive)
O=C(CNC(=O)c1cccc2ccccc12)Nc1ccccc1Oc1cccc(O)c1 | 21.8% [5 µM] (inactive)
NC(=N\N=C/Cc1ccccc1)/C(N)=N\N=C\Cc1ccccc1 | 101% (inactive)
COC(=O)c1cc2c(/C=C3/NC(=S)NC3=O)coc2n1C | 104% (inactive)
Cc1cc(=O)oc2cc(OCCn3c(C)nn(-c4ccc(Cl)cc4)c3=O)ccc12 | 30.2% (inactive)
Cn1c(N2N=C(c3ccc(Cl)cc3)CC2c2ccccc2)nc(-c2ccccc2)c(C#N)c1=O (centres undefined) | 64.8% (inactive)
Nc1ccc(N=Nc2ccccc2)cc1[N+](=O)[O-] | 85.9% (inactive)
CCN(CC)CCCCCCCNc1c2ccc(Cl)cc2nc2ccc(OC)cc12 | -37.9% (active)
Cc1sc2nc(NCc3ccccc3)[nH]c(=O)c2c1C | 33.6% (inactive)
COc1ccc(C(=O)/C=C/c2cccc(Nc3ccnc4cc(Cl)ccc34)c2)cc1 | 29.4% (inactive)
CC(=O)N1N=C(c2ccc(Nc3nc(NCCO)nc(NCCO)n3)cc2)CC1c1ccc(Cl)cc1 (centres undefined) | 78.6% (inactive)
Cc1csc(C#Cc2cncc(O)c2)n1 | 108% (inactive)
CCOC(=O)C1C(=O)NC(C(=O)OCC)(C(=O)OCC)C1CC (centres undefined) | 97.2% (inactive)

SMILES | growth
C=C1CCC2C3(C)COC(c4ccccc4)OC3CCC2(C)C1C/C=C1/C(=O)OCC1OC(C)=O (centres undefined) | 83.9% (inactive)
COc1cc(/C=C/C(=O)C(C(=O)/C=C/c2ccc(OC(=O)CCNc3nnc(C)s3)c(OC)c2)C(=O)CCNc2nnc(C)s2)ccc1OC(=O)CCNc1nnc(C)s1 | 34.3% (inactive)
Nc1nc(Nc2ccccc2SSc2ccccc2Nc2nc(N)nc(C(Cl)(Cl)Cl)n2)nc(C(Cl)(Cl)Cl)n1 | -42.5% (active)
COC(=O)C1=CCC(n2cnc3c(N)ncnc32)O1 (centres undefined) | 96.5% (inactive)
c1ccc(-c2oc(-c3ccccc3)c3ccccc23)cc1 | 99% (inactive)
COc1ccc(CCN2C(=O)CCC3=C2CCCC3=O)cc1OC | 106% (inactive)
CCCCCc1c(C)[nH]c(/C=C2\N=C(c3ccc[nH]3)C=C2Oc2ccc(Cl)cc2)c1C | -51.5% [100 µM] (active)
O=C1Nc2ccc(Cl)cc2[C@@](C#CC2CC2)(C(F)(F)F)O1 | 70.7% (inactive)
CC(=O)N1N=C(c2ccc(C(F)(F)F)cc2)CC1c1ccc2c(c1)OCO2 (centres undefined) | 91.2% (inactive)
O=C(CN1CCN(c2ccc(Cl)cc2)CC1)N1CCN(c2nnc(-c3ccccc3)c(-c3ccccc3)n2)CC1 | -6.5% (active)
NC(=O)NC1(C(=O)O)CCCC1 | 101% (inactive)
Cc1ccc(C(=O)Cc2ccccc2)c(O)c1 | 102% (inactive)
CCOC(=O)N1CCC(N=C2CSc3nnc(-c4cc(C(F)(F)F)cc(C(F)(F)F)c4)n3N2)CC1 | 21.5% (inactive)
CCOC(=O)c1cc2oc(/C=C/c3cc(=O)c4cc(Cl)ccc4o3)cc2[nH]1 | 99% (inactive)
CC(C)CNc1nc(N=[N+]=[N-])nc(NCC(C)C)n1 | 56.3% [100 µM] (inactive)
COc1ccc2c3c(ccc2c1)C(=O)/C(=C\O)CC3 | 109% (inactive)

tested on: 786-0 renal; experiment: as above; conditions: 10 µM unless noted

SMILES | growth
CCNCCCn1c2c(c3ccc(F)cc3c1=O)C(=O)c1cc(OC)cnc1-2 | -38.4% (active)
CN(C)CCCN=c1cc2c(=O)n(CCCN(C)C)c(=O)c3c(NCCCN(C)C)cc4c(O)n(CCCN(C)C)c(=O)c1c4c3-2 | -47.5% (active)
O=C(NN1C(=O)c2cc(C(=O)O)c(C(=O)O)cc2C1=O)c1ccncc1 | 107% (inactive)
COc1ccc2c(c1)sc1nc(-c3ccc(Br)cc3)cn12 | 98% (inactive)
O=C(CNC(=O)c1cccc2ccccc12)Nc1ccccc1Oc1cccc(O)c1 | 19.6% [5 µM] (inactive)
NC(=N\N=C/Cc1ccccc1)/C(N)=N\N=C\Cc1ccccc1 | 112% (inactive)
COc1cccc(/C=N/Nc2nc3ccccc3s2)c1OC | 82.1% (inactive)
COC(=O)c1cc2c(/C=C3/NC(=S)NC3=O)coc2n1C | 98.2% (inactive)
Cc1cc(=O)oc2cc(OCCn3c(C)nn(-c4ccc(Cl)cc4)c3=O)ccc12 | 32.9% (inactive)
Cn1c(N2N=C(c3ccc(Cl)cc3)CC2c2ccccc2)nc(-c2ccccc2)c(C#N)c1=O (centres undefined) | 84.4% (inactive)
Nc1ccc(N=Nc2ccccc2)cc1[N+](=O)[O-] | 107% (inactive)
CCN(CC)CCCCCCCNc1c2ccc(Cl)cc2nc2ccc(OC)cc12 | -57.5% (active)
Cc1sc2nc(NCc3ccccc3)[nH]c(=O)c2c1C | 67.2% (inactive)
COc1ccc(C(=O)/C=C/c2cccc(Nc3ccnc4cc(Cl)ccc34)c2)cc1 | -35.4% (active)
CC(=O)N1N=C(c2ccc(Nc3nc(NCCO)nc(NCCO)n3)cc2)CC1c1ccc(Cl)cc1 (centres undefined) | 89% (inactive)
Cc1csc(C#Cc2cncc(O)c2)n1 | 105% (inactive)
CCOC(=O)C1C(=O)NC(C(=O)OCC)(C(=O)OCC)C1CC (centres undefined) | 107% (inactive)
C=C1CCC2C3(C)COC(c4ccccc4)OC3CCC2(C)C1C/C=C1/C(=O)OCC1OC(C)=O (centres undefined) | 95.3% (inactive)
COc1cc(/C=C/C(=O)C(C(=O)/C=C/c2ccc(OC(=O)CCNc3nnc(C)s3)c(OC)c2)C(=O)CCNc2nnc(C)s2)ccc1OC(=O)CCNc1nnc(C)s1 | -38% (active)

SMILES | growth
Nc1nc(Nc2ccccc2SSc2ccccc2Nc2nc(N)nc(C(Cl)(Cl)Cl)n2)nc(C(Cl)(Cl)Cl)n1 | 70% (inactive)
COC(=O)C1=CCC(n2cnc3c(N)ncnc32)O1 (centres undefined) | 107% (inactive)
c1ccc(-c2oc(-c3ccccc3)c3ccccc23)cc1 | 101% (inactive)
COc1ccc(CCN2C(=O)CCC3=C2CCCC3=O)cc1OC | 108% (inactive)
CCCCCc1c(C)[nH]c(/C=C2\N=C(c3ccc[nH]3)C=C2Oc2ccc(Cl)cc2)c1C | -18.2% [100 µM] (active)
O=C1Nc2ccc(Cl)cc2[C@@](C#CC2CC2)(C(F)(F)F)O1 | 96.6% (inactive)
CC(=O)N1N=C(c2ccc(C(F)(F)F)cc2)CC1c1ccc2c(c1)OCO2 (centres undefined) | 87.4% (inactive)
O=C(CN1CCN(c2ccc(Cl)cc2)CC1)N1CCN(c2nnc(-c3ccccc3)c(-c3ccccc3)n2)CC1 | 35.9% (inactive)
NC(=O)NC1(C(=O)O)CCCC1 | 107% (inactive)
Cc1ccc(C(=O)Cc2ccccc2)c(O)c1 | 112% (inactive)
CCOC(=O)c1cc2oc(/C=C/c3cc(=O)c4cc(Cl)ccc4o3)cc2[nH]1 | 97.7% (inactive)
O=c1ncc(-c2ccc(C(F)(F)F)cc2)c(NC2CCCCCC2)[nH]1 | 76.7% (inactive)
CCOc1nc(-c2ccco2)n2nc(-c3ccco3)cc2n1 | 103% (inactive)
O=C(N/N=C/c1cccc(O)c1)c1ccc(C(F)(F)F)nc1Nc1cccc(C(F)(F)F)c1 | -13.8% (active)
CC(C)CNc1nc(N=[N+]=[N-])nc(NCC(C)C)n1 | 55.5% [100 µM] (inactive)
COc1ccc2c3c(ccc2c1)C(=O)/C(=C\O)CC3 | 103% (inactive)
O=C(NC1CCS(=O)(=O)C1)c1ccc(C(=O)c2ccccc2)cc1 (centres undefined) | 101% (inactive)
COc1ccc2cc(-c3nc4ccccc4[nH]3)c(=O)oc2c1 | 98% (inactive)
Cc1ccc(S(=O)(=O)N2CCN(C(=O)CSc3nc4ccc(C)cc4[nH]3)CC2)cc1 | 107% (inactive)

From PubChem BioAssay (NCI)
